Where “and” joins values, the source holds several entries; their conditions need not be identical. Equal entries are not always repeated. Calls of active or inactive are those of the source. A call without a number means that no potency is given here. Calls come from the whole dose curve; as a rule, active = well fitted activation curve with a large enough effect in the repeat runs; inconclusive = weak or mixed curves; inactive = flat fitted curve, though single readings scatter.
target: Androgen receptor (Homo sapiens) (UniProt P10275); assay: qHTS assay to identify small molecule agonists of the androgen receptor (AR) signaling pathway using the MDA cell line (AID 743040; note: nearly all actives have a fitted effect of over 20% in size); settings: MDA-kb2 AR-luc cells, MMTV luciferase, 16 h; series mostly up to 70.3 µM
Description: National Center for Advancing Translational Sciences [NCATS]
NIH Chemical Genomics Center [NCGC]
U.S. Environmental Protection Agency [EPA]
National Institutes of Environmental Health Sciences [NIEHS]
National Toxicology Program [NTP]
U.S. Food and Drug Administration [FDA]
Androgen receptor (AR), a nuclear hormone receptor, plays a critical role in AR-dependent prostate cancer and other androgen related diseases. Endocrine disrupting chemicals (EDCs) and their interactions with steroid hormone receptors like AR may cause disruption of normal endocrine function as well as interfere with metabolic homeostasis, reproduction, developmental and behavioral functions. To identify the compounds that activate AR signaling, MDA-kb2 AR-luc cell line (from ATCC, deposited by Wilson et al.) was used to screen the Tox21 10K compound library. MDA-kb2 AR-luc cell line is human breast carcinoma cell line that was stably transfected with a luciferase reporter gene under control of the MMTV promoter containing response elements for both androgen receptor (AR) and glucocorticoid receptor (GR).
Tox21 Assay Protocol Summary:
MDA-kb2 AR-luc cells were dispensed at 3,000 cells/5 uL/well of culture medium into white wall/solid-bottom 1536-well plates using a Multidrop Combi (ThermoFisher Scientific, Waltham, MA) dispenser. After the assay plates were incubated at 37C and 0% CO2 for 5 h, 23 nL of compounds dissolved in DMSO, positive controls or DMSO only was transferred to the assay plate by a Pintool station (Kalypsys, San Diego, CA). The plates were incubated at 37C and 0% CO2 for 16 h. Then 4 uL of ONE-Glo reagent (Promega, Madison, WI) was added to each plate using a Bioraptr Flying Reagent Dispenser (FRD) workstation (Beckman Coulter, Indianapolis, IN, USA) and luminescence was quantified on a ViewLux (PerkinElmer, Shelton, CT) plate reader after 30 min incubation at room temperature.
Potency is the fitted concentration of half-maximal effect.

Sequence of Androgen receptor (Homo sapiens) (P10275 whole entry, looked up): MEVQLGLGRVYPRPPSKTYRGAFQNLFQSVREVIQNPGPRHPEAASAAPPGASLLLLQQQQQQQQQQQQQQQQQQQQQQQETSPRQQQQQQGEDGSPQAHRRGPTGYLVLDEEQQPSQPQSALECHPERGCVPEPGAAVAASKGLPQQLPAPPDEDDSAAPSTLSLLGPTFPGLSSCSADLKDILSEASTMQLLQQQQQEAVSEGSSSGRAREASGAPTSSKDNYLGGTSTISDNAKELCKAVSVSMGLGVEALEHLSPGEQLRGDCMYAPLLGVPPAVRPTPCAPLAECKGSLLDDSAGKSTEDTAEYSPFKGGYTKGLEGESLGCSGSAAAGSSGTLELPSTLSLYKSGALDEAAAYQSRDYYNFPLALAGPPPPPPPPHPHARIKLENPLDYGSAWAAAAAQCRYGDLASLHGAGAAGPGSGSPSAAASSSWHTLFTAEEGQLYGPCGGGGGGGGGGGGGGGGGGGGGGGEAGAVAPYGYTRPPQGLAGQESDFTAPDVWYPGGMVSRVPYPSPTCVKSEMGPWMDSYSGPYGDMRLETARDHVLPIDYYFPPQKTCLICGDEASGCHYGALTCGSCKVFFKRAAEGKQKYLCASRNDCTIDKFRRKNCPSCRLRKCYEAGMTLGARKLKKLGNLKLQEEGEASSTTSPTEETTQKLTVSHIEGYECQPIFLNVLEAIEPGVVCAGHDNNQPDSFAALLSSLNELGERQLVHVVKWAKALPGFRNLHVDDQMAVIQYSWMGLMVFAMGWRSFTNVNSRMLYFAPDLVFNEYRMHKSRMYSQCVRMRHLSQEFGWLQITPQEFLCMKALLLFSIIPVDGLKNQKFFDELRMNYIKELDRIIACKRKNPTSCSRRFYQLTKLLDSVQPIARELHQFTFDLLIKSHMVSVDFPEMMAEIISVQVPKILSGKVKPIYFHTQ

How did the Potency turn out when `NCC(O)c1cccc(O)c1` (stereo not given) was run?
The Potency was “inactive”.

With `O=C1CCCCC1CN1CCCCC1` (stereo not given) as the compound, how does the Potency read?
The Potency was “inactive”.

How did the Potency turn out when `O=C1CN(O)C(c2ccccc2)=c2cc(Cl)ccc2=N1` was run?
Its Potency is “inactive”.

Which Potency does the source give for `COC(COC(N)=O)C1=C(N2CC2)C(=O)C(C)=C(N2CC2)C1=O` (stereo not given) here?
Its Potency is “inactive”.

For `Oc1cccc[c]1[Hg][Cl]`, which Potency is on record?
Its Potency is “inactive”.

With `Cc1ccccc1-n1c(CF)nc2ccc(N)cc2c1=O` as the compound, how does the Potency read?
The Potency was 26.6 µM (active).

For `O=c1c2ccccc2[se]n1-c1ccccc1`, which Potency is on record?
Its Potency is “inactive”.

How did the Potency turn out when `CCN(CC)C(=O)N[C@H]1C[C@@H]2c3cccc4[nH]cc(c34)C[C@H]2N(C)C1` was run?
The Potency was “inactive”.

With `C=CCN1CC[C@]23c4c5ccc(O)c4O[C@H]2[C@@H](O)C=C[C@H]3[C@H]1C5` as the compound, how does the Potency read?
Its Potency is “inactive”.

For `CN1CC[C@@]23CCCC[C@@H]2[C@@H]1Cc1ccc(O)cc13`, which Potency is on record?
The Potency was 26.6 µM (active).

How did the Potency turn out when `C[C@@H](Cc1ccccc1)N(C)C` was run?
Its Potency is “inactive”.

For `CCC(=O)O[C@]1(c2ccccc2)CCN(C)C[C@H]1C`, which Potency is on record?
The Potency was “inactive”.

Which Potency does the source give for `C[N+]1(C)CCCCC1COC(=O)C(O)(c1ccccc1)c1ccccc1` (stereo not given) here?
The Potency was “inactive”.

`C[C@]12CC[C@H]3[C@@H](CCC4=C(Cl)C(=O)CC[C@@]43C)[C@@H]1CC[C@@H]2O` was tested. Which Potency did it give?
Its Potency is 0.0019 µM (active).

`Clc1ccc2c(c1)C(c1ccccc1)=NCc1nncn1-2` was tested. Which Potency did it give?
Its Potency is “inactive”.

How did the Potency turn out when `C[C@H]1CC[C@]2(NC1)O[C@H]1C[C@H]3[C@@H]4CC[C@H]5C[C@@H](O[C@@H]6O[C@H](CO)[C@H](O[C@@H]7O[C@H](CO)[C@@H](O)[C@H](O[C@@H]8OC[C@@H](O)[C@H](O)[C@H]8O)[C@H]7O[C@@H]7O[C@H](CO)[C@@H](O)[C@H](O)[C@H]7O)[C@H](O)[C@H]6O)CC[C@]5(C)[C@H]4CC[C@]3(C)[C@H]1[C@@H]2C` was run?
The Potency was “inactive”.

For `C[C@]12C[C@H]3S[C@H]3C[C@@H]1CC[C@@H]1[C@@H]2CC[C@]2(C)[C@@H](O)CC[C@@H]12`, which Potency is on record?
Its Potency is 0.0003 µM (active).

With `CC(=O)O[C@H]1CC[C@H]2[C@@H]3CCC4=CC(=O)CCC4=C3C=C[C@]12C` as the compound, how does the Potency read?
Its Potency is 0.0017 µM (active).

`CCCSc1cc(OC)c(CCN)cc1OC` was tested. Which Potency did it give?
Its Potency is “inactive”.

For `C[C@]12CC[C@H](OS(=O)(=O)O)CC1=CC[C@@H]1[C@@H]2CC[C@]2(C)C(=O)CC[C@@H]12`, which Potency is on record?
Its Potency is 21.1 µM (active).

`N#CC(C#N)=Cc1cc(O)c(O)c(O)c1` was tested. Which Potency did it give?
Its Potency is “inactive”.

`O=C1Nc2ccc(Cl)cc2C(c2ccccc2Cl)=NC1O` (stereo not given) was tested. Which Potency did it give?
Its Potency is “inactive”.

How did the Potency turn out when `COC(=O)[C@]12CCC(C)(C)C[C@H]1[C@H]1C(=O)C=C3[C@@]4(C)C=C(C#N)C(=O)C(C)(C)[C@@H]4CC[C@@]3(C)[C@]1(C)CC2` was run?
Its Potency is “inactive”.

For `C[C@@H]1[C@@H]2Cc3ccc(O)cc3[C@@]1(C)CCN2CC1CC1`, which Potency is on record?
The Potency was “inactive”.

Which Potency does the source give for `O=c1ccc2cc(O[C@@H]3O[C@H](CO)[C@@H](O)[C@H](O)[C@H]3O)c(O)cc2o1` here?
Its Potency is “inactive”.

For `COc1ccc(OC)c([C@@H](O)[C@H](C)N)c1`, which Potency is on record?
The Potency was “inactive”.

Which Potency does the source give for `C[C@]12CC[C@@H]3c4ccc(OC(=O)N(CCCl)CCCl)cc4CC[C@H]3[C@@H]1CC[C@@H]2OP(=O)(O)O` here?
Its Potency is 5.31 µM (active) and 10.6 µM (active).

Which Potency does the source give for `Oc1cc[c]([Hg][Cl])cc1` here?
The Potency was “inactive”.

For `CNC(=O)Oc1ccccc1C(=O)Nc1ccccc1`, which Potency is on record?
The Potency was “inactive”.

`C=CCC1(C(C)CCC)C(=O)N=C(S)NC1=O` (stereo not given) was tested. Which Potency did it give?
Its Potency is “inactive”.

`C[C@@H]1[C@H](O)[C@@H](C)/C=C/C=C/CC/C=C/C=C/C=C/C=C/[C@H](O[C@H]2O[C@@H](C)[C@H](O)[C@@H](N)[C@H]2O)CC2O[C@](O)(C[C@@H](O)[C@H](O)CC[C@@H](O)C[C@@H](O)C[C@@H](O)CC(=O)O[C@H]1C)C[C@H](O)[C@H]2C(=O)O` was tested. Which Potency did it give?
Its Potency is “inactive”.

With `C[N+]1(C)[C@@H]2CC[C@H]1CC(OC(=O)c1c[nH]c3ccccc13)C2` (stereo not given in full) as the compound, how does the Potency read?
The Potency was “inactive”.

With `NCC[C@H](O)C(=O)N[C@@H]1C[C@H](N)[C@@H](O[C@H]2O[C@H](CN)[C@@H](O)[C@H](O)[C@H]2N)[C@H](O[C@@H]2O[C@H](CO)[C@@H](O)[C@H]2O)[C@H]1O` as the compound, how does the Potency read?
Its Potency is “inactive”.

With `Nc1ccc([N+](=O)[O-])cc1` as the compound, how does the Potency read?
Its Potency is “inactive”.

Which Potency does the source give for `CCOC(=O)C(O)(c1ccc(Cl)cc1)c1ccc(Cl)cc1` here?
Its Potency is “inactive”.

For `CCCCCN(C)CCC(O)(P(=O)(O)O)P(=O)(O)O`, which Potency is on record?
Its Potency is “inactive”.

With `C/C(=C\c1csc(C)n1)[C@@H]1C[C@@H]2O[C@]2(C)CCC[C@H](C)[C@H](O)[C@@H](C)C(=O)C(C)(C)[C@@H](O)CC(=O)O1` as the compound, how does the Potency read?
The Potency was “inactive”.

How did the Potency turn out when `Cc1cc(C(C)(C)c2ccc(O)c(C)c2)ccc1O` was run?
The Potency was “inactive”.

For `COC(=O)[C@H]1[C@@H](OC(=O)c2ccccc2)C[C@@H]2CC[C@H]1N2C`, which Potency is on record?
The Potency was “inactive”.

Which Potency does the source give for `CCCCNC(C)(C)[P+](=O)O` here?
The Potency was “inactive”.

Source: PubChem BioAssay (Tox21)
